What all share (test): PBM; 200 nM protein, PBS
Conditions in all cases: dsDNA, one strand shown

Experiment [1] has as its target T1, SIX6 (Homo sapiens, UniProt O95475 114-200, L167I).
T1 sequence: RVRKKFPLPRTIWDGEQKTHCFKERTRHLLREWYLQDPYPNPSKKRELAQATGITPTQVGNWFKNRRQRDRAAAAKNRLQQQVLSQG

Experiment [2] deals with HOXA4 (Homo sapiens, UniProt Q00056 201-287, W262R).
The target of experiment [3] is HOXC9 (Homo sapiens, UniProt P31274 178-260, K195R).
For experiment [4], the target named is T2, SIX6 (Homo sapiens, UniProt O95475 114-200, L143V).
T2 sequence: T1 sequence with L30V, I54L

For experiment [5], the target named is HOXA7 (Homo sapiens, UniProt P31268 116-202).
Chain of HOXA7 (Homo sapiens, UniProt P31268 116-202) (P31268 116-202): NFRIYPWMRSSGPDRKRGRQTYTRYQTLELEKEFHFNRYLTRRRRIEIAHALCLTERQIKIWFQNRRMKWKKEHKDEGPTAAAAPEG
Experiment [6] addresses T3, SIX6 (Homo sapiens, UniProt O95475 114-200, H141N).
T3 sequence: T1 sequence with H28N, I54L

Experiment [7] concerns the target T4, SIX6 (Homo sapiens, UniProt O95475 114-200, T165P).
T4 sequence: T1 sequence with T52P, I54L

Experiment [8] addresses T5, SIX6 (Homo sapiens, UniProt O95475 114-200, L167M).
T5 sequence: T1 sequence with I54M

For experiment [9], the target named is T6, SIX6 (Homo sapiens, UniProt O95475 114-200, L143M).
T6 sequence: T1 sequence with L30M, I54L

Experiment [10] concerns the target T7, SIX6 (Homo sapiens, UniProt O95475 114-200, L143I).
T7 sequence: T1 sequence with L30I, I54L

Experiment [11] deals with T8, SIX6 (Homo sapiens, UniProt O95475 114-200, T165G).
T8 sequence: T1 sequence with T52G, I54L

Experiment [12] has as its target HOXA4 (Homo sapiens, UniProt Q00056 201-287, R217L).
Experiment [13] deals with T9, SIX6 (Homo sapiens, UniProt O95475 114-200, T139Q).
T9 sequence: T1 sequence with T26Q, I54L

In experiment [14] the target is HOXC9 (Homo sapiens, UniProt P31274 178-260).
Chain of HOXC9 (Homo sapiens, UniProt P31274 178-260) (P31274 178-260): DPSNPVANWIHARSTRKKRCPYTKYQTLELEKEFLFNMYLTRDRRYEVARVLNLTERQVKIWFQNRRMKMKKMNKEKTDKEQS
Experiment [15] concerns the target T10, SIX6 (Homo sapiens, UniProt O95475 114-200, T165A).
T10 sequence: T1 sequence with T52A, I54L

In the next experiment the target is PITX2 (Homo sapiens, UniProt Q99697 72-157).
The target of experiment [16] is HOXC9 (Homo sapiens, UniProt P31274 178-260, R193K).
Chain of HOXC9 (Homo sapiens, UniProt P31274 178-260, R193K) (P31274 178-260 R193K): as the sequence (P31274 178-260) above, with R16K counted along it
In experiment [17] the target is HOXA4 (Homo sapiens, UniProt Q00056 201-287).
Chain of HOXA4 (Homo sapiens, UniProt Q00056 201-287) (Q00056 201-287): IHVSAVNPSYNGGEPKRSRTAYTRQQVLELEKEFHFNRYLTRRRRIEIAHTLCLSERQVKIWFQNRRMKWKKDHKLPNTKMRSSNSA
For experiment [18], the target named is T11, SIX6 (Homo sapiens, UniProt O95475 114-200, L167V).
T11 sequence: T1 sequence with I54V

For experiment [19], the target named is T12, SIX6 (Homo sapiens, UniProt O95475 114-200).
T12 sequence: T1 sequence with I54L

The target of experiment [20] is T13, SIX6 (Homo sapiens, UniProt O95475 114-200, T165I).
T13 sequence: T1 sequence with T52I, I54L

Experiment [21] has as its target HOXC9 (Homo sapiens, UniProt P31274 178-260, R222W).
For experiment [22], the target named is HOXA7 (Homo sapiens, UniProt P31268 116-202, W177C).
Chain of HOXA7 (Homo sapiens, UniProt P31268 116-202, W177C) (P31268 116-202 W177C): as the sequence (P31268 116-202) above, with W62C counted along it
For experiment [23], the target named is HOXA4 (Homo sapiens, UniProt Q00056 201-287, W262F).
Chain of HOXA4 (Homo sapiens, UniProt Q00056 201-287, W262F) (Q00056 201-287 W262F): as the sequence (Q00056 201-287) above, with W62F counted along it
In experiment [24] the target is HOXB6 (Homo sapiens, UniProt P17509 132-218, K202E).
Chain of HOXB6 (Homo sapiens, UniProt P17509 132-218, K202E) (P17509 132-218 K202E): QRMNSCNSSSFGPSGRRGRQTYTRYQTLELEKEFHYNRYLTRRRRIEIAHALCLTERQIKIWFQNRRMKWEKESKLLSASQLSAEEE
Experiment [25] deals with HOXB6 (Homo sapiens, UniProt P17509 132-218).
Chain of HOXB6 (Homo sapiens, UniProt P17509 132-218) (P17509 132-218): as the sequence (P17509 132-218 K202E) above, with E71K counted along it
For experiment [26], the target named is HOXB9 (Homo sapiens, UniProt P17482 171-250).
Chain of HOXB9 (Homo sapiens, UniProt P17482 171-250) (P17482 171-250): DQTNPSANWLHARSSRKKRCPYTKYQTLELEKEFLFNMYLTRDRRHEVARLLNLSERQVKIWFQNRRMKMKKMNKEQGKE
The target in experiment [27] is HOXB9 (Homo sapiens, UniProt P17482 171-250, R186Q).
Chain of HOXB9 (Homo sapiens, UniProt P17482 171-250, R186Q) (P17482 171-250 R186Q): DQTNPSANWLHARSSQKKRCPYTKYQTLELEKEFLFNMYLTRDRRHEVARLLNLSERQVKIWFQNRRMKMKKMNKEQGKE
Experiment [28] has as its target T14, PAX4 (Homo sapiens, UniProt O43316 9-242, R200K).
T14 sequence: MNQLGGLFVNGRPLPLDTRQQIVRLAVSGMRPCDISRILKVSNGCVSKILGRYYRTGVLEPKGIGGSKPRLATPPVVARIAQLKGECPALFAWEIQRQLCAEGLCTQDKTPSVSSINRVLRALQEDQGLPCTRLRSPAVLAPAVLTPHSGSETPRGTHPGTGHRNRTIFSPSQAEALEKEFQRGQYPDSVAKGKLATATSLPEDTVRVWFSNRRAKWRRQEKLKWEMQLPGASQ

The target in experiment [29] is T15, PAX4 (Homo sapiens, UniProt O43316 9-242).
T15 sequence: T14 sequence with K192R

Experiment [30] concerns the target T16, PAX4 (Homo sapiens, UniProt O43316 9-242, R200Q).
T16 sequence: T14 sequence with K192Q

The target of experiment [31] is T17, PAX4 (Homo sapiens, UniProt O43316 9-242, F177V).
T17 sequence: T14 sequence with F169V, K192R

Experiment [32] deals with T18, PAX4 (Homo sapiens, UniProt O43316 9-242, F177Y).
T18 sequence: T14 sequence with F169Y, K192R

In experiment [33] the target is T19, PAX4 (Homo sapiens, UniProt O43316 9-242, R227W).
T19 sequence: T14 sequence with K192R, R219W

Residue numbers refer to the chain shown, from its start.

Chain of HOXC9 (Homo sapiens, UniProt P31274 178-260, R222W) (P31274 178-260 R222W): as the sequence (P31274 178-260) above, with R45W counted along it
Chain of HOXA4 (Homo sapiens, UniProt Q00056 201-287, W262R) (Q00056 201-287 W262R): as the sequence (Q00056 201-287) above, with W62R counted along it
Chain of HOXC9 (Homo sapiens, UniProt P31274 178-260, K195R) (P31274 178-260 K195R): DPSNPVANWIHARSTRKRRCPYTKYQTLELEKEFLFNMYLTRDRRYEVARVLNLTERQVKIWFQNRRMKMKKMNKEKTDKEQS
Chain of HOXA4 (Homo sapiens, UniProt Q00056 201-287, R217L) (Q00056 201-287 R217L): as the sequence (Q00056 201-287) above, with R17L counted along it

For CCCAGCCG, the binding signal is 9.06 upbm affinity estimate (log intensity, higher = more binding, comparable within an allelic series) with SIX6 [1]; 9.73 upbm affinity estimate (log intensity, higher = more binding, comparable within an allelic series) in the experiment with HOXA4 [2]; 9.41 upbm affinity estimate (log intensity, higher = more binding, comparable within an allelic series) in the experiment with HOXC9 [3]; 8.82 upbm affinity estimate (log intensity, higher = more binding, comparable within an allelic series) in the experiment with SIX6 [4]; 8.28 upbm affinity estimate (log intensity, higher = more binding, comparable within an allelic series) with HOXA7 [5]; 9.12 upbm affinity estimate (log intensity, higher = more binding, comparable within an allelic series) with SIX6 [6]. Further, the binding signal in the experiment with SIX6 [7] is 8.84 upbm affinity estimate (log intensity, higher = more binding, comparable within an allelic series); with SIX6 [8], 9.01 upbm affinity estimate (log intensity, higher = more binding, comparable within an allelic series); with SIX6 [9], 8.87 upbm affinity estimate (log intensity, higher = more binding, comparable within an allelic series); with SIX6 [10] it was 8.92 upbm affinity estimate (log intensity, higher = more binding, comparable within an allelic series); with SIX6 [11], 9.07 upbm affinity estimate (log intensity, higher = more binding, comparable within an allelic series); with HOXA4 [12], 9.56 upbm affinity estimate (log intensity, higher = more binding, comparable within an allelic series). For the same sequence, the binding signal was 9.24 upbm affinity estimate (log intensity, higher = more binding, comparable within an allelic series) with SIX6 [13]; 9.56 upbm affinity estimate (log intensity, higher = more binding, comparable within an allelic series) with HOXC9 [14]; 9.06 upbm affinity estimate (log intensity, higher = more binding, comparable within an allelic series) with SIX6 [15]; 8.01 upbm affinity estimate (log intensity, higher = more binding, comparable within an allelic series) in the experiment with PITX2; 9.38 upbm affinity estimate (log intensity, higher = more binding, comparable within an allelic series) in the experiment with HOXC9 [16]; 9.64 upbm affinity estimate (log intensity, higher = more binding, comparable within an allelic series) with HOXA4 [17]. The binding signal with SIX6 [18] was 8.98 upbm affinity estimate (log intensity, higher = more binding, comparable within an allelic series); with SIX6 [19], 9.03 upbm affinity estimate (log intensity, higher = more binding, comparable within an allelic series); in the experiment with SIX6 [20], 9.05 upbm affinity estimate (log intensity, higher = more binding, comparable within an allelic series); with HOXC9 [21], 9.62 upbm affinity estimate (log intensity, higher = more binding, comparable within an allelic series); in the experiment with HOXA7 [22], 8.32 upbm affinity estimate (log intensity, higher = more binding, comparable within an allelic series); with HOXA4 [23], 9.72 upbm affinity estimate (log intensity, higher = more binding, comparable within an allelic series).
For CGCTCCGC, the binding signal with SIX6 [1] was 8.79 upbm affinity estimate (log intensity, higher = more binding, comparable within an allelic series); in the experiment with SIX6 [4], 8.89 upbm affinity estimate (log intensity, higher = more binding, comparable within an allelic series); with SIX6 [6], 8.83 upbm affinity estimate (log intensity, higher = more binding, comparable within an allelic series); with SIX6 [7] it was 8.94 upbm affinity estimate (log intensity, higher = more binding, comparable within an allelic series); with SIX6 [8] it was 8.9 upbm affinity estimate (log intensity, higher = more binding, comparable within an allelic series); with SIX6 [9] it was 8.87 upbm affinity estimate (log intensity, higher = more binding, comparable within an allelic series). Moreover, the binding signal with SIX6 [10] is 8.84 upbm affinity estimate (log intensity, higher = more binding, comparable within an allelic series); with HOXB6 [24], 9.03 upbm affinity estimate (log intensity, higher = more binding, comparable within an allelic series); in the experiment with SIX6 [11], 8.81 upbm affinity estimate (log intensity, higher = more binding, comparable within an allelic series); with SIX6 [13] it was 8.84 upbm affinity estimate (log intensity, higher = more binding, comparable within an allelic series); in the experiment with SIX6 [15], 8.85 upbm affinity estimate (log intensity, higher = more binding, comparable within an allelic series); with SIX6 [18], 8.79 upbm affinity estimate (log intensity, higher = more binding, comparable within an allelic series). For the same sequence, the binding signal with SIX6 [19] was 8.81 upbm affinity estimate (log intensity, higher = more binding, comparable within an allelic series); in the experiment with SIX6 [20], 8.82 upbm affinity estimate (log intensity, higher = more binding, comparable within an allelic series); with HOXB6 [25], 9.09 upbm affinity estimate (log intensity, higher = more binding, comparable within an allelic series).
In the case of AGTGATAT, the binding signal was 11.3 upbm affinity estimate (log intensity, higher = more binding, comparable within an allelic series) with SIX6 [1]; 10.3 upbm affinity estimate (log intensity, higher = more binding, comparable within an allelic series) in the experiment with SIX6 [4]; 11.3 upbm affinity estimate (log intensity, higher = more binding, comparable within an allelic series) in the experiment with SIX6 [6]; 9.9 upbm affinity estimate (log intensity, higher = more binding, comparable within an allelic series) with SIX6 [7]; 10.8 upbm affinity estimate (log intensity, higher = more binding, comparable within an allelic series) with SIX6 [8]; 11 upbm affinity estimate (log intensity, higher = more binding, comparable within an allelic series) in the experiment with SIX6 [9]. The binding signal with SIX6 [10] was 10.3 upbm affinity estimate (log intensity, higher = more binding, comparable within an allelic series); in the experiment with SIX6 [11], 11.2 upbm affinity estimate (log intensity, higher = more binding, comparable within an allelic series); in the experiment with HOXB9 [26], 9.87 upbm affinity estimate (log intensity, higher = more binding, comparable within an allelic series); with SIX6 [13], 11.1 upbm affinity estimate (log intensity, higher = more binding, comparable within an allelic series); with SIX6 [15] it was 11.2 upbm affinity estimate (log intensity, higher = more binding, comparable within an allelic series); with SIX6 [18], 11 upbm affinity estimate (log intensity, higher = more binding, comparable within an allelic series). The binding signal with SIX6 [19] is 11 upbm affinity estimate (log intensity, higher = more binding, comparable within an allelic series); with SIX6 [20] it was 11.1 upbm affinity estimate (log intensity, higher = more binding, comparable within an allelic series); with HOXB9 [27], 9.76 upbm affinity estimate (log intensity, higher = more binding, comparable within an allelic series).
Turning to CTCCGCCC, the binding signal was 8.91 upbm affinity estimate (log intensity, higher = more binding, comparable within an allelic series) with SIX6 [1]; 8.91 upbm affinity estimate (log intensity, higher = more binding, comparable within an allelic series) with SIX6 [4]; 9.45 upbm affinity estimate (log intensity, higher = more binding, comparable within an allelic series) with PAX4 [28]; 8.92 upbm affinity estimate (log intensity, higher = more binding, comparable within an allelic series) in the experiment with SIX6 [6]; 8.95 upbm affinity estimate (log intensity, higher = more binding, comparable within an allelic series) with SIX6 [7]; 9.46 upbm affinity estimate (log intensity, higher = more binding, comparable within an allelic series) in the experiment with PAX4 [29]. In addition, the binding signal with SIX6 [8] was 8.94 upbm affinity estimate (log intensity, higher = more binding, comparable within an allelic series); in the experiment with SIX6 [9], 8.89 upbm affinity estimate (log intensity, higher = more binding, comparable within an allelic series); with SIX6 [10], 8.86 upbm affinity estimate (log intensity, higher = more binding, comparable within an allelic series); in the experiment with SIX6 [11] it was 8.87 upbm affinity estimate (log intensity, higher = more binding, comparable within an allelic series); in the experiment with SIX6 [13], 8.89 upbm affinity estimate (log intensity, higher = more binding, comparable within an allelic series); in the experiment with SIX6 [15], 8.96 upbm affinity estimate (log intensity, higher = more binding, comparable within an allelic series). Moreover, the binding signal with PAX4 [30] was 9.44 upbm affinity estimate (log intensity, higher = more binding, comparable within an allelic series); in the experiment with PAX4 [31], 9.16 upbm affinity estimate (log intensity, higher = more binding, comparable within an allelic series); with SIX6 [18] it was 8.86 upbm affinity estimate (log intensity, higher = more binding, comparable within an allelic series); with PAX4 [32] it was 9.22 upbm affinity estimate (log intensity, higher = more binding, comparable within an allelic series); with SIX6 [19], 8.89 upbm affinity estimate (log intensity, higher = more binding, comparable within an allelic series); with SIX6 [20], 8.95 upbm affinity estimate (log intensity, higher = more binding, comparable within an allelic series). The binding signal in the experiment with PAX4 [33] was 9.35 upbm affinity estimate (log intensity, higher = more binding, comparable within an allelic series).

Values taken from publication PMC11006913.
